The source of these data is PubChem BioAssay (Tox21).

Molecules are shown by their SMILES. “And” between values parts separate entries of the source, which are not always exact repeats. Equal values may be shown once. Records with an inconclusive call do not appear. More than one record can exist for a structure, and the calls need not agree. The source made the active and inactive calls. Unless noted, calls come from the whole dose curve; as a rule, active = well fitted curve in the direction sought with a large enough effect in the repeat runs; inconclusive = weak or mixed curves; inactive = no such curve, though single readings can be large; an effect the other way counts as inactive or inconclusive.

Assay [1] can be described thus: qHTS assay to test for compound auto fluorescence at 535 nm (green) in HEK293 cells (AID 720680). (In general: qHTS replaces the single test concentration by a dilution series.)
Assay [2] is described as follows: qHTS assay to test for compound auto fluorescence at 460 nm (blue) in HEK293 cell free culture (AID 720681). Summed up:
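Blue fluorescence (Ex 405/Em 460 nm, triamterene-equivalent) was read immediately after pin transfer of compound or DMSO into medium (DMEM, 10% FBS) without cells.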

Assay [3] is described as follows: qHTS assay to test for compound auto fluorescence at 535 nm (green) in HEK293 cell free culture (AID 720682). Summed up: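 No cells present: wells hold DMEM supplemented with 10% FBS, into which compound or vehicle is pinned. Green emission is then recorded (485 nm excitation, 535 nm emission) and scaled to fluorescein.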
The nature of assay [4]: qHTS assay to test for compound auto fluorescence at 590 nm (red) in HEK293 cell free culture (AID 720683). Summed up: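 Red-channel autofluorescence of compounds in culture medium (DMEM, 10% FBS), no cells, measured at 540/590 nm. Rose Bengal sodium is the reference fluorophore for equivalence.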
A short description of assay [5]: qHTS assay to test for compound auto fluorescence at 590 nm (red) in HepG2 cell free culture (AID 720684). Put shortly: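 Steps: dispense MEM/10% FBS medium, no cells; pin compound or DMSO vehicle; read red channel, Ex/Em 540/590 nm. Output given as Rose Bengal sodium equivalents.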
Assay [6] can be described thus: qHTS assay to test for compound auto fluorescence at 460 nm (blue) in HepG2 cell free culture (AID 720685). Put shortly: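 Compound (23 nL) or DMSO pinned into cell-free MEM with 10% FBS; blue fluorescence read at 405/460 nm excitation/emission, expressed as auto-fluorescence equivalency to triamterene.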
Assay [7] in a line: qHTS assay to test for compound auto fluorescence at 535 nm (green) in HepG2 cell free culture (AID 720686).
Assay [8] can be described thus: qHTS assay to test for compound auto fluorescence at 460 nm (blue) in HepG2 cells (AID 720687). Put shortly:
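Blue-channel autofluorescence (Ex/Em 405/460 nm, triamterene-equivalent) was measured after 1 hr compound exposure at 37 C, 5% CO2. Cells were HepG2, plated overnight at 37 C in MEM plus 10% FBS.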

Assay [9] in a line: qHTS assay to identify small molecule antagonists of the glucocorticoid receptor (GR) signaling pathway - cell viability counter screen (AID 720693). Note: nearly all actives have a fitted effect of over 55% in size. Note: potency is the fitted concentration of half-maximal effect.
A short description of assay [10]: qHTS assay for identifying genotoxic compounds that show differential cytotoxicity against isogenic chicken DT40 cell lines with known DNA damage response pathways - wild type cell line (AID 743012). Note: nearly all actives have a fitted effect of over 60% in size. Note: potency is the fitted concentration of half-maximal effect. Put shortly: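 First, wild type DT40 cells were plated at 300 per well and equilibrated about 0.5 h at 37 C/5% CO2. Next, compounds in DMSO were added and exposure lasted 40 h. Finally, CellTiter-Glo was added for 30 min at room temperature and luminescence recorded.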

Assay [11] in a line: qHTS assay for identifying genotoxic compounds that show differential cytotoxicity against isogenic chicken DT40 cell lines with known DNA damage response pathways - Rad54/Ku70 mutant cell line (AID 743015). Note: nearly all actives have a fitted effect of over 60% in size. Note: potency is the fitted concentration of half-maximal effect.
Assay [12] is described as follows: qHTS assay to identify small molecule antagonists of the androgen receptor (AR) signaling pathway - cell viability counter screen (AID 743033; note: nearly all actives have a fitted effect of over 45% in size; note: potency is the fitted concentration of half-maximal effect).
Assay [13] is described as follows: qHTS assay to identify small molecule antagonists of the androgen receptor (AR) signaling pathway using the MDA cell line - cell viability counter screen (AID 743041; note: nearly all actives have a fitted effect of over 45% in size). Summed up:
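Cells were plated at 3,000 per well and left 5 h. Compounds in DMSO were then pinned in, followed by R1881. After 16 h at 37C, CellTiter-Fluor fluorescence gave viability.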

A short description of assay [14]: qHTS assay to identify small molecule antagonists of the thyroid receptor (TR) signaling pathway - cell viability counter screen (AID 743064). Note: nearly all actives have a fitted effect of over 50% in size. Note: potency is the fitted concentration of half-maximal effect. Summed up:
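Rat GH3 pituitary tumor cells stably expressing two TR response elements driving luciferase were plated, rested 4 h, then dosed with library compounds and T3 (1 nM final). After 23.5 h at 37 °C, CellTiter-Fluor was added for 30 min and fluorescence recorded.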

Assay [15] concerns the target Glucocorticoid receptor (Homo sapiens) (UniProt P04150). Put plainly: qHTS assay to identify small molecule agonists of the glucocorticoid receptor (GR) signaling pathway (AID 720691; active = well fitted activation curve with a large enough effect in the signal ratio in the repeat runs, not every such curve was filed as active; the % refers to the signal ratio). Put shortly:
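qHTS in GR-bla HeLa cells: 4 h settling at 37 C/5% CO2, 18 h compound incubation at 37 C, 2 h LiveBLAzer B/G FRET substrate at room temperature, fluorescence intensity measured.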

The nature of assay [16]: qHTS assay for identifying genotoxic compounds that show differential cytotoxicity against isogenic chicken DT40 cell lines with known DNA damage response pathways - Rev3 mutant cell line (AID 743014). Note: nearly all actives have a fitted effect of over 55% in size. Note: potency is the fitted concentration of half-maximal effect.
Assay [17] in a line: qHTS assay to identify small molecule antagonists of the thyroid receptor (TR) signaling pathway (AID 743065). Note: nearly all actives have a fitted effect of over 55% in size. Note: potency is the fitted concentration of half-maximal effect. Put shortly:
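Antagonism measured as loss of luciferase signal in GH3 cells stably carrying a TRE-luciferase reporter, co-treated with compound and T3 (1 nM final) for 23.5 h at 37 C. Viability was read in the same well by CellTiter-Fluor.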

Assay [18] concerns the target Glucocorticoid receptor (Homo sapiens) (UniProt P04150). Nature of the assay: qHTS assay to identify small molecule antagonists of the glucocorticoid receptor (GR) signaling pathway (AID 720692; active = well fitted inhibition curve with a large enough effect in the signal ratio in the repeat runs, not every such curve was filed as active; the % refers to the signal ratio). Summed up: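 Inhibition of glucocorticoid signalling is measured in HeLa cells with a GRE-controlled beta-lactamase reporter; cells are co-treated with compound and 5 nM dexamethasone (final) for 18 h before FRET substrate readout.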

Assay [19] has as its target Androgen receptor (Homo sapiens) (UniProt P10275). Put plainly: qHTS assay to identify small molecule agonists of the androgen receptor (AR) signaling pathway (AID 743036; active = well fitted activation curve with a large enough effect in the signal ratio in the repeat runs, with a control signal flat, not every such curve was filed as active; the % refers to the signal ratio). Summed up: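 Quantitative HTS of the Tox21 10K library in HEK293 cells bearing a stably integrated UAS-controlled beta-lactamase reporter. Compound exposure lasted 16 h at 37C. Reporter activity was detected by FRET substrate fluorescence after 2 h at room temperature.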

Assay [20] shares this target. Put plainly: qHTS assay to identify small molecule antagonists of the androgen receptor (AR) signaling pathway using the MDA cell line (AID 743042; note: nearly all actives have a fitted effect of over 55% in size). Summed up: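 Antagonist mode: compounds plus R1881 agonist added to MDA-kb2 AR-luc cells, incubated 16 h at 37C. Luciferase reporter luminescence quantified, with multiplexed CellTiter-Fluor readout for cell viability.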

Chain of Androgen receptor (Homo sapiens) (P10275 whole entry, looked up): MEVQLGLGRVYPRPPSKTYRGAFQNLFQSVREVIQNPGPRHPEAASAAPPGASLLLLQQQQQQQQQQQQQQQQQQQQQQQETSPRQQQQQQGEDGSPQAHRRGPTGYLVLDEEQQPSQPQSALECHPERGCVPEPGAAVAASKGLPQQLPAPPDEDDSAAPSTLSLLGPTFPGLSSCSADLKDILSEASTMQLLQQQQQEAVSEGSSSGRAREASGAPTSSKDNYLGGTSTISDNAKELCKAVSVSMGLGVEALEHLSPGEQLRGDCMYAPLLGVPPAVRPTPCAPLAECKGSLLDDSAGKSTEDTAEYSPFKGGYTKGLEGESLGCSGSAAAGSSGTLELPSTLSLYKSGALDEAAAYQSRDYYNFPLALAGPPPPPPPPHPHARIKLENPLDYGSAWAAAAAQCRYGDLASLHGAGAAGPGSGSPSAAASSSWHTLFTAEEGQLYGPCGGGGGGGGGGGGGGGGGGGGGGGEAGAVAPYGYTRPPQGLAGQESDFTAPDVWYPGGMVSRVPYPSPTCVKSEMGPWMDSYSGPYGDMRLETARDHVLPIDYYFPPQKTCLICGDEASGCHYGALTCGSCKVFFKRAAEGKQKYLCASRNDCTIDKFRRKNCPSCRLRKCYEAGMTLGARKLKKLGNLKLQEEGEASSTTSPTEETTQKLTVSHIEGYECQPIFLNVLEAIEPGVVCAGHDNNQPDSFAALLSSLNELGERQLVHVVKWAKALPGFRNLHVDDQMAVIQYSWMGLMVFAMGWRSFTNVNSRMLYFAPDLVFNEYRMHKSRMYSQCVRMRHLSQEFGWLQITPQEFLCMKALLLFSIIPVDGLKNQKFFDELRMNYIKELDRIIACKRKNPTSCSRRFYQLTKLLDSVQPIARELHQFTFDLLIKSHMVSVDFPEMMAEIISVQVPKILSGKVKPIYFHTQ
Chain of Glucocorticoid receptor (Homo sapiens) (P04150 whole entry, looked up): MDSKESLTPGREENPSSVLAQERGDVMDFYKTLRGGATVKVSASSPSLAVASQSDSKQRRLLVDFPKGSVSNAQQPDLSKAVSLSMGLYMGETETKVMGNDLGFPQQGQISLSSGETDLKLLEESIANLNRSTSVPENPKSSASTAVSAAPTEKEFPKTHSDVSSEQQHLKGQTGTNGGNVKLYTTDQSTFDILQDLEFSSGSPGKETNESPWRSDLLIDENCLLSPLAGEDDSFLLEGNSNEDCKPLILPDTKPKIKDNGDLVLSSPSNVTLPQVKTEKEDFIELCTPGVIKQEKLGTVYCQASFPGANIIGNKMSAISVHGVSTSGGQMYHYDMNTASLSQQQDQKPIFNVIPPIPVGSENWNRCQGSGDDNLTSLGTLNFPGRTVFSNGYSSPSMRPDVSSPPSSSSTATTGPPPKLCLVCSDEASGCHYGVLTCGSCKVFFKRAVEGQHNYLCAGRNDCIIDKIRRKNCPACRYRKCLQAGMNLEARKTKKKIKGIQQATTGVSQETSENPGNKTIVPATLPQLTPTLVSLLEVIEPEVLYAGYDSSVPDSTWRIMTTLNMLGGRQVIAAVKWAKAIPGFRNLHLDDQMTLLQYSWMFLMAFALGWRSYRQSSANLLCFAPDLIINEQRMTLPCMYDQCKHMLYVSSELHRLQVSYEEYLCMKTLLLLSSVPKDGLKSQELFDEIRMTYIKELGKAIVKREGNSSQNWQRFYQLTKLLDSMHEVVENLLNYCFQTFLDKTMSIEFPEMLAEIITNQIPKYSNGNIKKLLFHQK

Regarding `c1ccncc1`, the Potency entry in [1], in assay [3], in assay [4], in assay [5], in assay [7] and in assay [9] was “inactive” in each case. Also, the Potency result in assay [10], in assay [11], in [12], in assay [13] and in [14] was “inactive” in each case. For the same compound, the compound was classed as inactive in [2], in assay [6] and in assay [8].

In the case of `C#C[C@]1(O)CC[C@H]2[C@@H]3CCc4cc(OC)ccc4[C@H]3CC[C@@]21C`, the Potency entry in assay [1], in assay [3], in assay [4], in [5], in [7] and in assay [15] was “inactive” throughout. The Potency entry in [9], in assay [12], in assay [13] and in assay [14] was “inactive” in each case. Besides, the compound was classed as inactive in assay [2], in assay [6] and in assay [8]. Moreover, the Potency was 5.31 µM (active) and 3.86 µM (active) in assay [10]; 5.96 µM (active) and 4.86 µM (active) in assay [16]; 6.68 µM (active) and 6.86 µM (active) in [11].

For `CC(=O)O[C@]1(C(C)=O)CC[C@H]2[C@@H]3C=C(Cl)C4=CC(=O)[C@@H]5C[C@@H]5[C@]4(C)[C@H]3CC[C@@]21C`, the Potency result in assay [1], in assay [3], in assay [4], in assay [5], in assay [7] and in assay [13] was “inactive” in each case. Besides, the result in assay [2], in [6] and in [8] was inactive. For the same compound, the Potency is 13.3 µM (active) and 12.2 µM (active) and 19.3 µM (active) in [10]; 21.1 µM (active) and 4.85 µM (active) and 15.4 µM (active) in [16]; 23.7 µM (active) and 7.69 µM (active) and 21.7 µM (active) in [11]; “inactive and 19.5 µM (active)” in assay [12]; “inactive and 54.4 µM (active)” in [14]; 24.3 µM (active) and 54.5 µM (active) in assay [17].

Take `Cn1cnc([N+](=O)[O-])c1Sc1ncnc2nc[nH]c12`: the Potency entry in assay [1], in assay [3], in assay [4], in assay [5], in [7] and in assay [15] was “inactive” each time. The Potency result in [10], in assay [11], in assay [12], in assay [13] and in assay [14] was “inactive” throughout. The compound was classed as inactive in [2], in assay [6] and in assay [8]. Moreover, in [16], the Potency result is “inactive and 52.6 µM (active)”.

In the case of `CC(=O)C1(C)CC2=C(CCCC2(C)C)CC1C` (stereo not given), the Potency result in assay [1], in assay [3], in [4], in assay [5], in [7] and in assay [15] was “inactive” each time. The Potency result in [18], in assay [9], in assay [10], in [16], in assay [12] and in assay [13] was “inactive” throughout. The Potency result in assay [20], in assay [14] and in [17] was “inactive” each time. Further, the result in [2], in assay [8] and in assay [19] was inactive. Further, the Potency entry in [11] was “inactive and 54.5 µM (active)”.

As for `CC(=O)Oc1ccccc1C(=O)Nc1ncc([N+](=O)[O-])s1`, the Potency result in assay [1], in assay [3], in assay [4], in [5], in assay [7] and in assay [13] was “inactive” each time. Also, the result in assay [2], in [6] and in [8] was inactive. Moreover, the Potency is 11.2 µM (active) in assay [9]; 13.3 µM (active) in assay [10]; 10.6 µM (active) and 62.4 µM (active) in assay [16]; 13.3 µM (active) in assay [11]; “inactive and 7.06 µM (active)” in [12]; 29.8 µM (active) and 19.7 µM (active) in assay [14].

Regarding `CCCCc1oc2ccccc2c1C(=O)c1cc(I)c(OCCN(CC)CC)c(I)c1`, the Potency result in assay [1], in assay [3], in [4], in assay [5], in assay [7] and in assay [13] was “inactive” each time. For the same compound, the compound was called inactive in assay [2], in [6] and in [8]. Also, the Potency result in assay [12] is “inactive and 34.9 µM (active)”; in assay [14], 13.3 µM (active) and 26.6 µM (active) and 21.9 µM (active).
